Screens: PubChem BioAssay, several laboratories
Hits are enriched below; roughly 3.1% of the tested compounds scored in any of these assays.
Calb FLC: affects C. albicans growth with fluconazole; C. albicans CaCi-2 (fluconazole-resistant clinical isolate) + fluconazole, Alamar Blue growth, 48 h; growth inhibition, % (concentration not given with the values); actives 0.57% (n = 300,000); AID 1979;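 active means growth inhibition above about 58% in most replicates, limit read from the data, passing the limit was not always enough; inconclusive means exactly half the replicates above a set limit; inactive means most replicates below a set limit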;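 further: all wells also contain fluconazole at 8 µg/ml as a sub-toxic cotreatment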
ATG4B inhibitor: inhibitors of human ATG4B cysteine protease | ATG4B cleavage of LC3-PLA2, NBD-HPC fluorescence, 1 h | inhibition, % at 8.33 µM | actives 0.51% (n = 340,000) | AID 504462 | Q9Y4P1; in the data active means inhibition above about 40%
Target sequence (Q9Y4P1 whole entry, looked up): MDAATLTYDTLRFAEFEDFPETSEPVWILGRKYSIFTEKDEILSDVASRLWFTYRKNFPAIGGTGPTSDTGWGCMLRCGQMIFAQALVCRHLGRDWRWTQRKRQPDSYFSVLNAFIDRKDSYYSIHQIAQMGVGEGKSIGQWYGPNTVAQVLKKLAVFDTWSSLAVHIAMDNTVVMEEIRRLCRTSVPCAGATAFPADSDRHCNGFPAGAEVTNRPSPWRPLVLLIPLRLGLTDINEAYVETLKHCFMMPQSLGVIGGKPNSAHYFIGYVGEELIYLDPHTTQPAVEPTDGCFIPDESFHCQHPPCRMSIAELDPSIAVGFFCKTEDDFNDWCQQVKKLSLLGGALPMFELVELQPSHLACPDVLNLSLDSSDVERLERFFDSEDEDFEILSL
Mot1-301 SUMO: SUMOylation pathway inhibition by Mot1-301 growth rescue. S. cerevisiae Mot1-301 growth rescue, ATP luminescence, 38.5C; percent above DMSO median, 100 means doubled. growth rescue, % at 18.8 µM. actives 1% (n = 320,000);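 active means every valid replicate shows activation above 250% relative to neutral control wells; inactive means the rest, any valid replicate at or below 250%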
FAS TE block: FAS thioesterase (human) inhibition; P49327; recombinant FAS-TE, OMFH fluorogenic substrate, fluorescence endpoint; inhibition, % at 15 µM; actives 0.67% (n = 360,000); AID 602261;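 active means compounds whose normalised, plate-corrected inhibition of enzyme fluorescence in the single-dose primary screen is 50% or more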
NadD block: inhibitors of Staphylococcus aureus NadD | actives 0.78% (n = 360,000) | inhibition, % at 20 µM | purified NadD enzyme, colorimetric absorbance read-out; in the data active means inhibition above about 26%
NadD inh conf: NadD (S. aureus) inhibition, single concentration confirmation. shares compounds with NadD block. purified S. aureus NadD, colorimetric enzyme assay. inhibition, % at 20 µM. actives 13% (n = 2,000). AID 624309; in the data active means inhibition mostly above about 42%, no sharp cut-off; inactive means mostly below about 42%
Of the large screens only hits and unclear results are named; the others gave an inactive call (follow-up assays come after a bar, where shown); ! = a repeat was not active.

Cc1ccc2oc(C(=O)NCc3ncc(C)[nH]3)c(C)c2c1	none
CCc1ccc2[nH]c(=O)c(C(c3nnnn3Cc3ccc(OC)cc3)N3CCOCC3)cc2c1 (stereo not given)	none (no result: Mot1-301 SUMO)
Cc1cc(C)c2sc(N(CCCN(C)C)C(=O)c3ccc(S(=O)(=O)N4CCc5ccccc5C4)cc3)nc2c1	none (no result: ATG4B inhibitor)
COCCN1C(=O)Cc2c1nc(N)c1c(N)nc(N3CCN(c4ccc(F)cc4)CC3)c(C#N)c21	NadD block 37.3 | NadD inh conf inactive
CC(=O)c1ccccc1NC(=O)CN1C(=O)CS/C1=C\c1nc(-c2ccc(C)cc2)cs1	NadD block 46 | NadD inh conf inactive
O=C(Nc1cccc(-c2csc(Nc3cccc(C(F)(F)F)c3)n2)c1)c1cc([N+](=O)[O-])cc(C(F)(F)F)c1	NadD block 37 | NadD inh conf inactive
Cc1cc(C)c2nc(NNC(=O)c3ccc(S(=O)(=O)N4CCc5ccccc5C4)cc3)sc2c1	NadD block 60.4 | NadD inh conf 61.2
Clc1ccc(-c2nc3ccc(Br)cn3c2Cc2cccc(Cl)c2)cc1	none (no result: Calb FLC, ATG4B inhibitor, Mot1-301 SUMO)
COc1cccc(NC(=O)CN(C)C(=O)c2ccc(NC(=O)CC3SC(N4CCCC4)=NC3=O)cc2)c1 (stereo not given)	none (no result: Calb FLC, Mot1-301 SUMO)
Cc1cccc(NC(=O)c2nc[nH]c2C(=O)Nc2ccccc2[N+](=O)[O-])c1	NadD block 31.2 | NadD inh conf inactive
Cc1cc(C)n2ncc(C(=O)O)c2n1	none (no result: Mot1-301 SUMO)
C[C@]12C(=O)N(c3cccc(F)c3)C(=O)N1[C@@H]1c3ccccc3OC[C@@H]1[C@H]2c1ccccc1	none
Cn1c(=O)n(Cc2ccccc2Cl)c(=O)c2c1[nH]c(=S)n2C	NadD block 39.1 | NadD inh conf inactive
CC1(C)Cc2c(C#N)c(N3CCN(C(=O)c4ccccc4Cl)CC3)nc(-c3ccco3)c2CS1	NadD block 34.3 | NadD inh conf inactive
Cc1cccc(N2CCN(C(=O)c3ccc4nc(-c5ccco5)c(-c5ccco5)nc4c3)CC2C)c1 (stereo not given)	NadD block 41.8 | NadD inh conf inactive
COCCn1c(SCC(=O)N2CCCC2=O)nnc1-c1ccncc1	none (no result: Calb FLC, ATG4B inhibitor, Mot1-301 SUMO)
CCOc1ccc(N(CC(=O)Nc2ccc(OC)cc2)C2=NC3CS(=O)(=O)CC3S2)cc1 (stereo not given)	none
Cc1c(Cl)cccc1Nc1n[nH]c(=S)s1	NadD block 32.4 (no result: Calb FLC, Mot1-301 SUMO) | NadD inh conf inactive
Nc1nc(-c2cc(O)ccc2[N+](=O)[O-])cc(-c2ccccc2)c1[N+](=O)[O-]	NadD block 52.9 | NadD inh conf inactive
CCN1C(=O)[C@@H]2[C@H](C1=O)[C@@H]1C(=O)Nc3ccccc3C(=O)N1[C@@H]2c1cccc(Cl)c1	none
O=C(/C=C/c1ccc2ccccc2n1)c1cc(Cl)ccc1O	NadD block 32.6 | NadD inh conf inactive
CC(=O)c1cccc(Nc2nc(-c3cccc([N+](=O)[O-])c3)cs2)c1	none
O=C(Nc1nnc(S(=O)(=O)N2CCCCCC2)s1)c1ccc(Cl)cc1	NadD block 31 | NadD inh conf inactive
O=C(/C=C/c1ccc(Br)cc1)NC(=S)Nc1ccc(S(=O)(=O)Nc2nccs2)cc1	NadD block 54.3 | NadD inh conf inactive
Cc1ccc(NC(=O)C2(c3ccccc3)CCCC2)nc1	NadD block 31.5 | NadD inh conf inactive
CCN(CC)CCOC(=O)c1ccc(N/C=C(/C#N)c2nc(-c3ccc(OC)cc3)cs2)cc1	NadD block 31.6 | NadD inh conf inactive
Cc1noc(C)c1NC(=O)N(C)C[C@H]1Oc2ccc(NC(=O)Cn3cnnn3)cc2C(=O)N([C@H](C)CO)C[C@@H]1C	none (no result: Calb FLC)
O=C(NCc1ccccc1)C1=C[C@@H](c2ccc(Br)cc2)C[C@@H](OCCCCO)O1	none
Cc1ccc2nc(NC(=O)C3CCN(S(=O)(=O)c4cc([N+](=O)[O-])ccc4Cl)CC3)sc2c1	NadD block 30.9 | NadD inh conf inactive
CCOC(=O)c1c(NC(=O)CSc2nnc(-c3c[nH]c4ccccc34)n2CCOC)sc2c1CCCC2	NadD block 34 | NadD inh conf inactive
COc1cccc(O)c1CN1CCC(n2nccc2NC(=O)c2ccc3c(c2)OCO3)CC1	none
O=C(O)c1cccc(NC(=S)NC(=O)c2ccc(-c3ccc(Cl)cc3)o2)c1	NadD block 37.5 | NadD inh conf inactive
CC1(C)Cc2c(C#N)c(N3CCN(C(=O)c4ccco4)CC3)nc(-c3ccco3)c2CS1	none (no result: Mot1-301 SUMO)
O=C(O)c1cccc(NC(=S)N/N=C/c2ccccc2OCc2ccc(Br)cc2)c1	Calb FLC inconclusive, NadD block 45.3 | NadD inh conf 64.1
COc1ccc(C2Nc3ccccc3C(=O)N2Cc2ccco2)cc1CN1C(=O)c2ccccc2C1=O (stereo not given)	NadD block 38.6! | NadD inh conf inactive
CN1CCc2c(sc(/N=C/c3c[nH]c4ccccc34)c2C(N)=O)C1	Calb FLC inconclusive, NadD block 51.4 | NadD inh conf inactive
COc1ccc2oc(=O)c(-c3csc(Nc4cccc(O)c4)n3)cc2c1	NadD block 35.0 | NadD inh conf 58.6
Cc1ccc(OCC(=O)NNC(=S)NC(=O)C2CCCCC2)c(C)c1	none
COc1ccc(NC(=O)COc2cccc3c2OC(C)(C)C3)cc1OC	none (no result: Calb FLC)
Cn1c(=O)n(Cc2ccccc2Cl)c2ccccc21	none
O=S(=O)(/N=C(/Nc1ccc(Cl)cc1Cl)c1ccccc1)c1cccs1	none
Cc1ccc(CNC(=O)c2ccc(N3CCC4(CC3)CC(c3cccc(Br)c3)=NO4)c(NC(=O)c3cccc(C)c3)c2)cc1	NadD block 36.4 (no result: Calb FLC) | NadD inh conf inactive
Oc1ccc(Nc2ncnc3c2oc2ccccc23)cc1	none
COc1ccccc1CNC(=O)C/C(C)=N/NC(=O)COc1ccc(C)cc1Br	none
CCN(CC(=O)Nc1c(F)cccc1F)C(=O)CCc1nc2sc3c(c2c(=O)[nH]1)CCCC3	none
CCc1nnc(NC(=O)c2cc(S(=O)(=O)N3CCN(c4ccccc4)CC3)ccc2Cl)s1	NadD block 31.1 | NadD inh conf inactive
Cc1ccc(CN2CCN(Cc3cnc(N4CCOCC4)s3)CC2CCO)cc1 (stereo not given)	none
Cc1cc(N)ncc1[N+](=O)[O-]	none (no result: Calb FLC, Mot1-301 SUMO)
S=c1[nH]nc(Nc2cccc3ccccc23)s1	NadD block 37.2 | NadD inh conf inactive
Cc1ccc2oc(=O)c3cc(C(=O)NCCCN4CCCCCC4)sc3c2c1	NadD block 37.0 | NadD inh conf inactive
